From PubChem
TSHR agonist = activates the human thyroid stimulating hormone receptor | P16473 | HEK293-CNG-TSHR cells (CNG channel as cAMP sensor), membrane potential dye, cAMP | 73,000 compounds, 0.48% hits | AID 926 | Potency, µM (top dose mostly 57.1 µM), for the others: at the highest dose activation, usual class: activators; active means well fitted activation curve with a large enough effect in the main read-out, with a control signal flat, not every such curve was filed as active; inconclusive means small, poorly fitted or top-dose-only effect, or a change in a side signal; inactive means no such curve, though single readings can be large or run the other way; % of control where 0% means no effect;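 further: the control signal comes from parental cells without the receptor; potency means the concentration at half of the fitted maximal effect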
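HEK 293 cells stably expressing TSHR and a modified CNG channel, with CNG-only parental cells as counterscreen, were preloaded 60 min at room temperature with membrane potential dye containing 100 uM RO 20-1724. Compound exposure was 30 min, and depolarization was read as fluorescence at 590 nm.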
ERK AVP inh = inhibitors of vasopressin-stimulated ERK signaling pathway; 72,000 compounds, 0.99% hits; HEK293-V1b, vasopressin-stimulated pERK AlphaScreen; Potency, µM (doses to about 57.5 µM), without a hit: at the highest dose activity, negative = inhibition, usual class: inhibitors; further: potency means the concentration at half of the fitted maximal effect; on the % scale 0 is the no-effect control and ±100 the full control effect; nearly all actives have a fitted effect of over 55% in size
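V1b-HEK293 cells; cpd 30 min 37C; 25 nM vasopressin 5 min; lyse 10 min; AlphaScreen beads 5 hr RT. Normalized to DMSO basal and 25 nM vasopressin; AC50 by Hill fit.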
HBB splicing = alters splicing of the hemoglobin beta chain. HBB splicing reporter cell assay, activation; EGFP reporter with mutant IVS2-654 intron; response scale: normalised to 500 nM splice-correcting PNA. AID 925. Potency, µM (top dose mostly 46.1 µM), inactives show at the top dose activation, usual class: activators. 65,000 compounds, 0.06% hits; further: potency means the concentration at half of the fitted maximal effect; 0% is about no effect
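HeLa cells stably expressing EGFP interrupted by mutant beta-globin intron 2 (IVS2-654), 500/well in 2% FCS. Treated with compound for 2 days at 37C. Splicing correction scored as total well GFP intensity (488 nm excitation, 500-520 nm emission); 500 nM antisense PNA served as control.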
HEK293 cAMP cs = counter-screen for TSHR agonists: cAMP increase in parental HEK293. parental HEK293 CNG cAMP sensor, membrane potential fluorescence. Potency, µM (top dose mostly 57.1 µM), without a hit: at the top dose activation, most hits filed as activators. 73,000 compounds, 2.5% hits. AID 938; further: potency means the concentration at half of the fitted maximal effect; % of control where 0% means no effect; nearly all actives have a fitted effect of over 55% in size
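Counterscreen for endogenous-receptor signalling: CNG-channel HEK 293 cells report cAMP rise by membrane depolarization. After 60 min dye equilibration with 100 uM RO 20-1724, compounds incubated 30 min before bottom-read fluorescence at 590 nm.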
Epigenetic mod = derepresses silenced GFP locus in mouse C127i cells; mouse C127i GFP locus derepression, cytometry, 30 h; Potency, µM (titrated, usually from 46.1 µM), without a hit: top-dose GFP derepression (activation); 68,000 compounds, 0.09% hits; further: % of control where 0% means no effect
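Locus derepression in mouse mammary C127i cells whose integrated CMV-GFP reporter is normally silent; GFP expression after 30 h compound treatment was quantified by counting fluorescent cells.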
Ub-GFP proteasome = inhibits proteasome, raising ubiquitin-GFP reporter fluorescence | Potency, µM (top dose mostly 45.9 µM), for inactives: top-dose activation (GFP accumulation), most hits filed as activators | 67,000 tested, under 10 active | Ubiquitin-GFP reporter cells, proteasome inhibition, GFP fluorescence; response scale: untreated = 0%, 10 µM MG-132 = 100%; active means well fitted activation curve with a large enough effect, not every such curve was filed as active; inconclusive means small, poorly fitted or top-dose-only effect, or another doubt; inactive means no such curve, though single readings can be large or run the other way; further: potency means the concentration at half of the fitted maximal effect
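GFP accumulation read-out: laser plate cytometry counting ubiquitin(G76V)-GFP-expressing U2OS cells after 4 hr compound exposure at 37 °C. Titrations spanned 46 uM to 2.9 nM; 0% = basal, 100% = 10 uM MG-132; concentration-response curves fitted.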
Starred values were filed as active, the others as inactive; ? = inconclusive; . = no result shown; [ ] = another dose, or the depositor's remark. This is a sample that favours compounds with a hit; in the whole collection about 3.8% have one here. Unless noted, the call rests on the fitted dose curve; in most records, active means well fitted curve in the direction sought with a large enough effect; inconclusive means small, poorly fitted or top-dose-only effect, or another doubt; inactive means no such curve, though single readings can be large; an effect the other way counts as inactive or inconclusive.

SMILES	TSHR agonist	ERK AVP inh	HBB splicing	HEK293 cAMP cs	Epigenetic mod	Ub-GFP proteasome
O=C(c1cccs1)N(CC1CCCO1)c1nc(-c2ccccc2)cs1 (stereo not given)	?	13.8%	0.9%[57.5 µM]	15.8µM*	7.5%	1.1%
CN1Cc2cc(C(=O)c3cc(Cl)cc(CSc4ncccn4)c3O)cnc2NC1=O	15.8µM*	-29.0%	-0.2%[57.5 µM]	13.4%	-1.0%	1.9%
CCCCC[C@H](CC(=O)NO)C(=O)N[C@@H](C(=O)N1CCC[C@H]1CO)C(C)C	5.2%	12.6%	0.2%	10.6%	-1.1%	-1.6%
CCC(=O)Nc1nonc1-c1nc2ccccc2n1Cc1ccccc1	?	61.5%	0.2%	20µM*	0.0%	0.0%
O=C(Cn1c(=O)n2ncnc2c2c3c(sc21)CCCC3)c1ccccc1	?	-27.0%	-0.9%	25.1µM*	4.7%	2.6%
CC1CN(c2oc(-c3ccco3)nc2S(=O)(=O)c2ccccc2)CC(C)O1 (stereo not given)	25.1µM*	-5.9%	0.1%	26.7%	0.0%	3.9%
Clc1ccc2[nH]c3c(NCCN4CCOCC4)ncnc3c2c1	.	.	.	.	18.5%[20.6 µM]	.
C1CCN(c2nc3nonc3nc2N2CCCCC2)CC1	?	-9.4%	-0.1%[9.22 µM]	?	-2.2%	12.5%
CCOc1ncccc1C(=O)OCc1ccc(C(=O)OC)o1	5.8%	?	-0.2%	14.0%	-2.4%	0.9%
Cc1cc(OCCNCCO)cc(C)c1Cl	.	.	.	-10.1%	.	.
CN(C)c1ccc(-c2cncnc2-n2ccnc2)cc1	0.7%	15.8µM*	1.2%	2.6%	-0.6%[9.22 µM]	8.6%
CCOc1cc(C(=O)OCc2ccc(C(=O)OC)o2)cc(Br)c1OC	?	8.6%	-1.4%	31.6µM*	-0.4%	2.6%
COC(=O)C1(Cc2ccccc2)C=C2C(=C(c3ccccc3)C(=O)C2C)CN1 (stereo not given)	?	-7.8%	0.8%	31.6µM*	.	.
CN1CCN(c2ncc3ncc(=O)n(CCC#N)c3n2)CC1	5.5%	5.5%	3.2%	6.7%[0.457 µM]	5.4%[9.22 µM]	0.9%
CCOc1ccccc1CN(Cc1ccco1)S(=O)(=O)c1ccc(-n2cnnn2)c(OC)c1	?	16.6%	.	10µM*	-0.7%	-1.1%
Nc1nc(Cl)nc2c1ncn2[C@@H]1O[C@@H](COP(=O)(O)OP(=O)(O)OP(=O)(O)O)[C@@H](O)[C@H]1O	.	15.0%	2.2%	-5.2%	-1.2%	4.9%
c1ccc2[nH]c(CN3CCN(c4ncnc5c4oc4ccccc45)CC3)nc2c1	10.7%	12.6µM*	-3.1%[57.5 µM]	0.5%	0.0%	3.4%
CN(C)Cc1ccccc1-c1ccc2ncnc(N3CCOCC3)c2c1	5.5%	-16.3%	-1.0%	3.8%	0.7%[9.22 µM]	4.9%
COc1ccc2c(c1OC)C(Cc1ccccc1)N1CCc3cc4c(cc3C1=C2)OCO4 (stereo not given)	.	6.31µM*	.	.	.	.
COc1ncc2nc(-c3cc(F)cc(F)c3)c(=O)n(CCc3ccccc3)c2n1	3.7%	-7.0%	0.0%	11.9%	2.7%[9.22 µM]	10.9%
CN1CCC2(CC1)CCN(C(=O)c1cc(C(F)(F)F)cc(C(F)(F)F)c1)CC2	-3.9%	-16.5%	3.0%	-9.2%	-0.2%[9.22 µM]	0.0%
CN(Cc1ccco1)c1nc(-c2ccccc2C(F)(F)F)nc2ccccc12	?	1.8%	-0.3%	10µM*	-2.2%[9.22 µM]	-4.4%
CCOc1ccc(-c2nnc(-c3snc(-c4ccc(F)cc4)c3N=CN(C)C)o2)cc1	?	11.0%	0.1%	15.8µM*	-4.2%	0.8%
